Among all 330,000 compounds or so, about 7,300 (2.2%) were called active.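 The calls were made as follows: active = inhibition of at least 40%; inactive = the rest.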 The entries come from a sample that favours actives as a whole.

The nature of the experiment: growth inhibition of tim10-1 ts yeast – luminescence, uHTS, primary screen (AID 463190).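 Also: mutant grown at 25 °C; 0% = DMSO wells with yeast and 100% = wells holding no yeast.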 As to conditions: S. cerevisiae tim10-1 ts strain growth, BacTiter-Glo, 24 h; at 20 µM; hits give high values.
As to `COc1ccc(N2CCN(C(=O)c3ccc4c(Cl)c5c(nc4c3)CCCC5)CC2)cc1`, the inhibition (commonly the drop in the measured response relative to a control, in per cent) is -0.417% (inactive).
Under `Nc1ccccc1SC(C[N+](=O)[O-])c1ccccc1` (stereo not drawn) stands 48.9% (active); under `COc1ccc(Cl)cc1NC(=O)[C@@H]1CCCN1C(=O)c1cccs1`, 33.9% (inactive); under `O=C(c1ccc(S(=O)(=O)c2ccccc2)cc1)N1CCCCCC1`, 15.7% (inactive).
`CCNc1nc(NCC)nc(N(C)n2cnnc2)n1`: the inhibition is 13.1% (inactive).
Consider `CC(C)(C)Cc1nnc(NC(=O)c2cc(-c3ccccc3)nc3ccccc23)s1`, for which the inhibition is 23.3% (inactive).
`CC1CCC2(CC1)NC(=O)N(CC(=O)c1ccc3c(c1)OCO3)C2=O` (stereo not drawn): the inhibition is -17.1% (inactive).
Take `CCn1c(=O)c([N+](=O)[O-])c(NCc2ccc3c(c2)OCO3)c2ccccc21`: the inhibition is 2.3% (inactive).
Consider `CCSC1=C(C#N)C(=O)n2c1cc1c2CCCC1`, for which the inhibition is 58.8% (active).
For `O=C(Nc1ccc(Cl)c(Cl)c1)c1ccccc1NC(=O)C1CC=CCC1C(=O)O` (stereo not drawn), the inhibition was 14.6% (inactive).
For the compound `CN(C)Cc1c(O)ccc2c(=O)c(-c3ccccc3Cl)coc12`, the inhibition is 1.49% (inactive).
With `CC1Cc2ccccc2N1CC(=O)Nc1ccc2c(c1)OC(F)(F)O2` (stereo not drawn), the inhibition was 20.8% (inactive).
Regarding `O=C(CCCN1C(=O)/C(=C/c2cccs2)SC1=S)Nc1ccc(O)cc1`, the inhibition is 31.7% (inactive).
For the compound `CCc1nc2ccc(C(=O)N3CCN(c4cccc(Cl)c4)CC3)cc2nc1CC`, the inhibition was 52.2% (active).
For the compound `S=C(NCC1COc2ccccc2O1)Nc1ccc(Br)cc1` (stereo not drawn), the inhibition is 7.9% (inactive).
As to `CN[C@H](C(=O)NC[C@H]1O[C@@H](n2cnc3c(N)ncnc32)[C@H](O)[C@@H]1O)[C@@H](C)OCc1ccccc1`, the inhibition is 0.16% (inactive).
On to `C=CCNC(=S)N1CCN(CCN=Cc2c(C)[nH]n(-c3ccc([N+](=O)[O-])cc3)c2=O)CC1`, for which the inhibition is 43.4% (active).
With `CCOP(=O)(OCC)C(Nc1cccc(C)c1)c1ccc(F)cc1` (stereo not drawn), the inhibition is 20.8% (inactive).
Under `O=C(O)C1C2C=CC(O2)C1C(=O)NCCc1cccc(Cl)c1` (stereo not drawn) stands -10.4% (inactive); under `Cc1nc(-c2ccc(Cl)cc2)sc1C(=O)CBr`, 50.9% (active).
Consider `CN(c1ccccc1)S(=O)(=O)c1ccc(NC(=O)COc2ccccc2)cc1`, for which the inhibition is 40.2% (active).
For the compound `O=C1Nc2ccc(Br)cc2/C1=N/N=C/C1=C(N2CCOCC2)C(=C\c2ccccc2)/CC1`, the inhibition is 45.5% (active).
As for `CCCc1[nH]nc2c1C(c1ccc(OC(=O)c3ccco3)cc1)C(C#N)=C(N)O2` (stereo not drawn), the inhibition is 8.03% (inactive).
With `CCc1ccc2nc(N(CCCN(C)C)C(=O)c3ccc4c(c3)OCCO4)sc2c1`, the inhibition was 16% (inactive).
In the case of `CCOC(=O)COn1c(=O)c(-c2ccc(OCC)cc2)[n+]([O-])c2ccccc21`, the inhibition is 31.6% (inactive).
Under `CCSc1ncnc2c(C#N)c3n(c12)CCCCC3` stands -13.6% (inactive); under `COc1ccccc1CSc1ncc(-c2ccc([N+](=O)[O-])cc2)[nH]1`, 44.7% (active).
Consider `CC(=O)Nc1ccccc1OC(=O)N1CCOCC1`, for which the inhibition is -3.71% (inactive).
Under `CC(=O)c1ccc(NC(=S)NC(=O)CC(C)C)cc1` stands 14.6% (inactive); under `O=C(Cc1ccccn1)c1ccc(O)cc1O`, 4.18% (inactive).
Regarding `N/C(Cc1ccc([N+](=O)[O-])cc1)=N\OC(=O)COc1ccc2ccccc2c1`, the inhibition was 68.6% (active).
For the compound `Cc1cc(C)cc(NC(=O)NC2CCCCCCC2)c1`, the inhibition is 14.5% (inactive).
Take `COC(=O)c1c(NC(=O)COc2ccc(Cl)cc2Cl)sc2c1CC(C)(C)NC2(C)C`: the inhibition is 43.6% (active).
For `CCn1c(C)cc(=O)cc1-c1ccc(Cl)cc1`, the inhibition is 8.56% (inactive).
Take `CCc1ccc(CN(C)C(C)C(=O)Nc2ccc(S(=O)(=O)N3CCCC3)cc2)cc1` (stereo not drawn): the inhibition was 24.9% (inactive).
As to `O=C1C(=O)N(CCN2CCOCC2)C(c2ccccn2)/C1=C(/O)c1ccc(Cl)cc1` (stereo not drawn), the inhibition was 13.6% (inactive).
To `CNC(=O)c1csc(Cc2c(Cl)sc3ccc(Cl)cc23)n1` belongs 41.4% (active); to `CC(Cc1cccs1)NC(=O)c1cccc(Cl)c1` (stereo not drawn), 21.4% (inactive).
`O=C(CCN1C(=O)c2ccncc2C1=O)Nc1cc(F)ccc1F`: the inhibition was 7.78% (inactive).
Regarding `Fc1ccccc1OCCSc1nc2ccccc2o1`, the inhibition is 27.5% (inactive).
As for `O=Cc1ccc(OCc2cn3ccccc3n2)cc1`, the inhibition is -8% (inactive).
Turning to `Cc1cccc(Nc2ccccc2C(=O)NCc2ccco2)c1C`, the inhibition was 29.9% (inactive).
To `Cc1ccc(S/C(=N\S(=O)(=O)c2ccc(Cl)cc2)c2ccccc2)cc1` belongs 41.3% (active); to `Cc1ccc(S(=O)(=O)NCCC(=O)NCc2ccc(Cl)cc2)cc1C`, 8.85% (inactive).
For the compound `O=C(COc1ccccc1Cl)N1N=C(c2cccs2)CC1c1ccco1` (stereo not drawn), the inhibition is 40.8% (active).
Turning to `CCCn1c(SCC(=O)Nc2ccc(C)c(S(=O)(=O)N3CCOCC3)c2)n[nH]c1=O`, the inhibition is 11.7% (inactive).
As to `Cc1ccc(Oc2ccc3c(c2)C(=O)N(c2cccc4cccnc24)C3=O)cc1`, the inhibition is 18.3% (inactive).
On to `CCOc1ccc(C2C(C#N)=C(N)N(N(C)C)C3=C2C(=O)CCC3)cc1` (stereo not drawn), for which the inhibition is 12.1% (inactive).
As for `C[C@@H](C(=O)N1CCNCC1)n1cc(CCC(=O)O)nn1`, the inhibition is -7.39% (inactive).
Under `CCc1ccccc1NC(=O)Cc1cn(C)c2ccccc12` stands 24.8% (inactive).
In the case of `CC1=C(C(=O)OCc2ccccc2)C(c2ccco2)n2ncnc2N1` (stereo not drawn), the inhibition is 20.9% (inactive).
As for `CCOC(=O)C1Nc2ccc(C(F)(F)F)cc2C2C=CCC12` (stereo not drawn), the inhibition is 26.6% (inactive).
For `COc1ccc(C(=O)N2CCC(C(=O)Nc3cccc(C)c3)CC2)cc1OC`, the inhibition was -7.58% (inactive).
To `COc1ccc(NC(=O)COC(=O)CNC(=O)C2CCCCC2)cc1` belongs 4.06% (inactive).
`COc1cccc(CN(C)CC2CCCN(CCc3ccc(Cl)cc3)C2)c1OC` (stereo not drawn): the inhibition is -21.5% (inactive).
As for `O=[N+]([O-])c1ccccc1S(=O)(=O)Nc1cccc2cccnc12`, the inhibition was 34.8% (inactive).
`CCOc1cc2[nH]c(=S)n(Cc3ccc(C(=O)N4CCN(C)CC4)cc3)c(=O)c2cc1OCC`: the inhibition is 4.68% (inactive).
`Cc1nc(NC(=O)CN(C)S(=O)(=O)c2ccc(Cl)cc2)sc1C`: the inhibition is 4.21% (inactive).
In the case of `CCO[C@H]1OC(C(=O)N2CCN(Cc3ccccc3)CC2)=C[C@@H](c2cn(C(C)=O)c3ccccc23)[C@@H]1CCCO`, the inhibition was 15% (inactive).
Turning to `O=c1[nH]cnc2c1c(-c1ccccc1)cn2-c1ccc(F)cc1`, the inhibition is 34.1% (inactive).
To `C=CCOc1ccc(/C=C2/C(=O)ON=C2C)cc1OCC` belongs 5.79% (inactive); to `COc1ccccc1N1CCN(C(=O)c2ccc(Cl)c(S(=O)(=O)N3CCCC3)c2)CC1`, 22% (inactive); to `CCOC(=O)C1Sc2[nH]c(=O)sc2C(c2ccc(Cl)cc2)C1C(=O)OCC` (stereo not drawn), 48.6% (active).

Values taken from PubChem BioAssay AID463190 (Sanford-Burnham Center for Chemical Genomics, 2010).
